40 molecules from PubChem BioAssay (NCI) can be followed below.

About 79,000 compounds went through this panel and 15% of them were active in at least one assay; those are over-represented in the sample as a whole. Values without a mark were called inactive. The source made the active and inactive calls. Rule as the data show it: active = growth inhibition above about 70%; inactive = the rest.

The test in a line: NCI Yeast Anticancer Drug Screen. Data for the sgs1 mgt1 strain (AID 161).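 Also: 0% = growth of cultures given vehicle only.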 The following applies: S. cerevisiae sgs1 mgt1 strain, at 50.0 µM, hits give high values. The procedure: Growth inhibition of yeast strains with defined genetic alterations is measured as a screen for potential anti-cancer activity. Selected strains with alterations in DNA damage repair or cell cycle control were exposed to compounds and growth inhibition was measured relative to vehicle treated controls. The strain used in this assay is sgs1 mgt1
With `Cc1cc(=O)n(-c2ccc(F)cc2)[nH]1`, the growth inhibition is 22.1%.

As to `COc1cc(/C=N\Nc2ccccc2)ccc1OC(=O)c1ccccc1`, the growth inhibition is 41.4%. Turning to `C/C=C/CC(C)C(O)C1C(=O)NC(CC)C(=O)N(C)CC(=O)N(C)C(CC(C)C)C(=O)NC(C(C)C)C(=O)N(C)C(CC(C)C)C(=O)NC(C)C(=O)NC(C)C(=O)N(C)C(CC(C)C)C(=O)N(C)C(CC(C)C)C(=O)N(C)C(C(C)C)C(=O)N1C` (stereo not given), the growth inhibition is -5.45%. The result for `Cc1ccc(C)n1-c1ccsc1C(=O)NNC(=O)CCl` reads 2.25%; that for `O=C(O)c1cccc([N+](=O)[O-])c1`, -21.8%. For `O=C1C=C(Nc2ccc([N+](=O)[O-])cc2)c2ccccc2C1=O`, the growth inhibition is -1.3%.

For the molecule `N#Cc1ccc(OC(=O)Nc2ccc(Cl)c(Cl)c2)cc1`, the growth inhibition was 20.9%.

With `CC(C)(O)C#CC#CC(C)(C)O`, the growth inhibition was 5.4%. Regarding `C#CC(C)(O)c1ccc(Cl)cc1` (stereo not given), the growth inhibition was 8.7%. Regarding `O=C(O)c1cccc([N+](=O)[O-])c1O`, the growth inhibition is 8.95%.

Regarding `CCOC(=O)C1=C(C)NC(=O)NC1c1cccs1` (stereo not given), the growth inhibition was -14.4%.

Consider `CC(=O)c1sc2c(c1OC(=O)c1ccc(Cl)cc1Cl)c(=O)n(-c1ccccc1)c(=S)n2-c1ccccc1`, for which the growth inhibition is -19.4%. Turning to `O=C(Cc1nc2ccc([N+](=O)[O-])cc2nc1CC(=O)c1ccccc1)c1ccccc1`, the growth inhibition was -10.5%. As for `CC(CN1CCCCC1)NC(=O)c1scnc1-c1ccccc1` (stereo not given), the figure is -9.15%. As for `O=C1C=CC2=C3c4cc(O)c(O)cc4CC3(O)COC2=C1O` (stereo not given), the figure is -9.1%; as for `O=C1c2ccccc2C(=O)N1OCc1ccccc1`, -14.4%; as for `C[N+](C)(C)C(=O)c1ccccc1`, 22.1%. Take `CCCCC/C=N/Nc1nc(C)cc(=O)[nH]1`: the growth inhibition was -8.95%. As for `Cc1cc(C(C)(C)C)cc(C)c1Br`, the figure is -9.25%; as for `O=[N+]([O-])c1ccc(-c2noc(-c3cccs3)n2)cc1`, 13.4%. The result for `COc1cc([C@@H]2c3cc4c(cc3[C@H](O)[C@H]3COC(=O)[C@H]23)OCO4)cc(OC)c1OC` reads 9.05%; that for `Cc1ccc(S(=O)(=O)O)c(C)c1`, 14.4%.

Consider `OC1CCCc2ccccc21` (stereo not given), for which the growth inhibition is 13.6%. The result for `Cc1ccccc1N=C(c1ccccc1)C1C(=O)c2ccccc2C1=O` reads 42.2%; that for `Cc1cc(=O)cc(C)n1-c1ccccc1`, -15.4%. As for `C=CCNc1nnc(C)s1`, the figure is -21.6%; as for `NNc1ccccc1C(=O)O`, -2.55%. With `CCCOC(=O)C(O)c1ccccc1` (stereo not given), the growth inhibition was -5.5%.

On to `C=CCOC(=O)C(=O)OCC=C`, for which the growth inhibition was -25.9%. The result for `COc1ccc(NC(=O)CCl)cc1` reads 24.4%. The result for `CC(C)(C)c1cc(O)c(C(C)(C)C)cc1O` reads 6.05%; that for `Cc1ccc(/C=C2\SC(=S)N(c3ccc(F)cc3)C2=O)o1`, 28.4%; that for `O=c1cc(-c2ccccc2)[nH]c(=S)[nH]1`, 8.65%. As for `CCOC(=O)CCCS(C)(=O)=O`, the figure is -32%.

For the molecule `N=c1c(C(=O)OCc2ccccc2)ncc(CCl)n1O`, the growth inhibition is 72.2% (active). As for `C#CC(C(C)C)N(CCO)CCCC` (stereo not given), the figure is 8.3%; as for `O=C(O)CNC(=O)c1ccccc1`, -25.6%. The result for `NC(=O)NC(=O)c1ccc(Cl)cc1` reads 19.2%.

`O=S(=O)(O)CC(O)CN1CCN(CCO)CC1` (stereo not given): the growth inhibition was -36.8%.

Regarding `NC(=S)CN1CCOCC1`, the growth inhibition was -5.9%.
